# From PubChem BioAssay (NCATS)
# Unmarked numbers belong to inactive results. The source made the active and inactive calls. The call rests on the fitted dose curve; in most records, active means well fitted inhibition curve with a large enough effect; inconclusive means small, poorly fitted or top-dose-only effect; inactive means flat fitted curve, though single readings scatter.
# Molecular target: Phosphoglycerate kinase, glycosomal (Trypanosoma brucei brucei) (UniProt P07378)
# Test: qHTS Validation Assay to Find Inhibitors of Phosphoglycerate Kinase (AID 504547);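 on activity, negative = inhibition: control wells lack PGK and mark full inhibition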
# Conditions: enzymatic PGK inhibition, coupled luminescence read-out; series mostly up to 57.5 µM; activity, negative = inhibition: at the top concentration
# Description: NIH Molecular Libraries Probe Production Network [MLPCN]
# NIH Chemical Genomics Center [NCGC]
# PI Name: Malcolm Walkinshaw, University of Edinburgh
# Several species of the Trypanosomatidae family of parasitic protozoans cause a spectrum of diseases
# throughout the tropical and subtropical world. Sleeping sickness, caused by two subspecies of Trypanosoma brucei, is endemic to areas of sub-Saharan Africa, while Chagas disease, a manifestation of Trypanosoma cruzi infection, is prevalent throughout Central and South America. In addition, many species of Leishmania are responsible for a range of cutaneous and visceral diseases, causing ulcers, destructive lesions and kalaazar, a lethal infection of the viscera. Collectively, these organisms infect 30 million people worldwide (~500 million live in endemic areas), and account for ~130,000 deaths annually. Given their debilitating and prevalent nature, trypanosomatid parasites impose a heavy medical, economic and social burden on entire populations, primarily in the developing world. The problem is further exacerbated by the fact that existing treatments have progressed little in the past 50 years, and current drugs show high toxicity and poor efficacy.
# Blood-stream stages of T. brucei are entirely dependent on glycolysis as a source of ATP, and the tricarboxylic acid cycle and oxidative phosphorylation are both repressed. Glycolysis in axenically cultured T. cruzi, representing the intracellular pathogenic stage, is also essential for these parasites. […] Previous studies have shown that the glycolytic enzyme, phosphoglycerate kinase (PGK), is a viable target for drugs to kill these parasites.
# NCGC Assay Protocol Summary:
# Briefly, 3ul of substrate/PGK buffer (columns 1,2,5-48) are dispensed into Greiner white solid bottom 1536-well assay plates; columns 3-4 receive only TEA buffer as 0x PGK controls. Compounds are then transferred via Kalypsys pin tool equipped with 1536-pin array (10nl slotted pins, V&P Scientific, San Diego, CA). Following addition of compound, 1ul of GAPDH (100nM final concentration, all columns) is added to initiate the reaction (this upstream coupling enzyme is necessary for in-well production of PGK substrate, 1,3-bisphosphoglycerate (1,3-BPG), which is unstable and not commercially available). The plates are then incubated at room temperature for 60 minutes. Kinase-Glo Plus reagent is added (2ul) and plates incubated for 10 minutes, before being transferred to a ViewLux high-throughput CCD imager (PerkinElmer) wherein single end-point measurements of luminescence are acquired using a clear filter. All reagents are diluted in an assay buffer consisting of 100mM TEA (pH 7.6), 5mM MgCl2 and 0.01% Tween-20.
# Potency means the concentration at half of the fitted maximal effect.
# Chain of Phosphoglycerate kinase, glycosomal (Trypanosoma brucei brucei) (P07378 whole entry, looked up): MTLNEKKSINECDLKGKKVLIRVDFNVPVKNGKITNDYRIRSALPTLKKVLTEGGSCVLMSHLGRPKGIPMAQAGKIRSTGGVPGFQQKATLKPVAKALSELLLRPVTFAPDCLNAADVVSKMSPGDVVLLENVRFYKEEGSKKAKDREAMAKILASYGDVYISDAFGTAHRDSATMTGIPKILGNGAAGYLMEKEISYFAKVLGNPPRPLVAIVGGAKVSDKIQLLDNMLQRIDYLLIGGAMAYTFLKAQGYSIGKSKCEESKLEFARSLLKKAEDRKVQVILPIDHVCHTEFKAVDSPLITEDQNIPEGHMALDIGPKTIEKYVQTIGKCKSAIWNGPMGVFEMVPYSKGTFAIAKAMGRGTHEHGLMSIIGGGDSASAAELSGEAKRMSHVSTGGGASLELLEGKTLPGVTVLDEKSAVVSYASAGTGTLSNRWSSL
Structure (SMILES),"activity, negative = inhibition",Potency
CCCCc1oc2ccccc2c1C(=O)c1cc(I)c(OCCN(CC)CC)c(I)c1,4.48%,–
CCC1(C)CC(=O)NC1=O (stereo not given),9.49%,–
CC[N+](CC)(CC)CCOc1cccc(OCC[N+](CC)(CC)CC)c1OCC[N+](CC)(CC)CC,4.67%,–
CC1COc2c(N3CCN(C)CC3)c(F)cc3c(=O)c(C(=O)O)cn1c23 (stereo not given),3.28%,–
COc1cc2nc(N3CCN(C(=O)C4COc5ccccc5O4)CC3)nc(N)c2cc1OC (stereo not given),6.16%,–
O=C(C1CCCCC1)N1CC(=O)N2CCc3ccccc3C2C1 (stereo not given),12.4%,–
COc1nc(C)nc(Cl)c1NC1=NCCN1,7.14%,–
CN(C)c1nc(N(C)C)nc(N(C)C)n1,4.96%,–
CN(C)CCOC(c1ccccc1)c1ccccc1,15.1%,–
NC(CO)C(=O)NNCc1ccc(O)c(O)c1O (stereo not given),4.39%,–
CN(C)CCCN1c2ccccc2CCc2ccc(Cl)cc21,1.57%,–
CCC1(c2ccccc2)C(=O)NCNC1=O,5.95%,–
CC(C)Cc1ccc(C(C)C(=O)O)cc1 (stereo not given),4.79%,–
Cn1ccc2cc3c(cc21)CCN3C(=O)Nc1cccnc1,4.05%,–
Nc1nnc(-c2cccc(Cl)c2Cl)c(N)n1,9.63%,–
O=C(CCCN1CCC(O)(c2ccc(Cl)cc2)CC1)c1ccc(F)cc1,-2.93%,–
C[C@](N)(Cc1ccc(O)c(O)c1)C(=O)O,–,2130 nM (active)
O=C1N(c2ccccc2)c2ccccc2C1(Cc1ccncc1)Cc1ccncc1,5.79%,–
CC(CCc1ccc(O)cc1)NCCc1ccc(O)c(O)c1 (stereo not given),7.55%,–
Fc1ccc([C@@H]2CCNC[C@H]2COc2ccc3c(c2)OCO3)cc1,1.02%,–

Structure (SMILES),"activity, negative = inhibition",Potency
O=c1[nH]cc(F)c(=O)[nH]1,0.965%,–
COc1ccccc1OCC(O)CN1CCN(CC(=O)Nc2c(C)cccc2C)CC1 (stereo not given),2.68%,–
Nc1ccn([C@H]2CC[C@@H](CO)O2)c(=O)n1,9.65%,–
CC(COc1ccccc1)N(CCCl)Cc1ccccc1 (stereo not given),4.96%,–
Clc1ccc2nsnc2c1NC1=NCCN1,-4.8%,–
O=C(c1ccc(F)cc1)C1CCN(CCn2c(=O)[nH]c3ccccc3c2=O)CC1,15.4%,–
CC(C(=O)O)c1cccc(C(=O)c2ccccc2)c1 (stereo not given),8.2%,–
CN(Cc1cnc2nc(N)nc(N)c2n1)c1ccc(C(=O)N[C@@H](CCC(=O)O)C(=O)O)cc1,-25.3%,–
Cc1ccc(C(=O)Nc2ccc(S(=O)(=O)O)c3cc(S(=O)(=O)O)cc(S(=O)(=O)O)c23)cc1NC(=O)c1cccc(NC(=O)Nc2cccc(C(=O)Nc3cc(C(=O)Nc4ccc(S(=O)(=O)O)c5cc(S(=O)(=O)O)cc(S(=O)(=O)O)c45)ccc3C)c2)c1,–,2690 nM (active)
Clc1ccc2c(c1)C(N1CCNCC1)=Nc1ccccc1O2,8.55%,–
CC(C)NCC(O)c1ccc(O)c(O)c1 (stereo not given),1.77%,–
Nc1nc2c(ncn2COC(CO)CO)c(=O)[nH]1,6.77%,–
COc1cc2nc(N(C)CCCNC(=O)C3CCCO3)nc(N)c2cc1OC (stereo not given),1.57%,–
COc1cc2c(c(OC)c1OC)-c1ccc(OC)c(=O)cc1[C@@H](NC(C)=O)CC2,5.09%,–
CC(C)NCC(O)COc1ccc(CCOCC2CC2)cc1 (stereo not given),4.58%,–
CCOC(=O)C(C)(C)Oc1ccc(Cl)cc1,5.98%,–
O=c1c(-c2ccc(O)cc2)coc2cc(O)cc(O)c12,8.31%,–
Cc1cnc(C(=O)NCCc2ccc(S(=O)(=O)NC(=O)NC3CCCCC3)cc2)cn1,4.46%,–
COc1ccc2c(c1)c(CC(=O)O)c(C)n2C(=O)c1ccc(Cl)cc1,10.2%,–
NCCc1cnc[nH]1,7.89%,–
